Test results as given in PubChem BioAssay (NCATS).
The source made the active and inactive calls. The call rests on the fitted dose curve; in most records, active means well fitted curve in the direction sought with a large enough effect; inconclusive means small, poorly fitted or top-dose-only effect, or another doubt; inactive means no such curve, though single readings can be large or run the other way.

biological target: Hexokinase-4 (Homo sapiens) + Glucokinase regulatory protein (Homo sapiens) (UniProt P35557+Q14397); assay: qHTS assay for inhibitors of recombinant human GCK-GKRP interaction: ADP-Glo assay (AID 743206); conditions: ADP-Glo luminescence, 60 min; series mostly up to 76.9 µM; activity, positive = activation: at the top concentration;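 further: plate controls were DMSO plus enzyme for no effect and no enzyme for full effect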
Excerpt: Glucokinase (GCK) is a glucose sensor in hepatocytes and pancreatic beta-cells. Hepatic GCK is regulated by glucokinase regulatory protein (GKRP), which is predominantly localized to the liver. GKRP binds to GCK inhibiting its activity in the fasting state while in the presence of glucose the GKRP is displaced. There is an additional layer of regulation by fructose 1-phosphate and fructose 6-phosphate, which inhibit and enhance the GCK-GKRP interaction, respectively. GCK plays a role in glucose homeostasis and there is an interest in the development of strategies to activate GCK to lower blood glucose levels in type 2 diabetes. To date the majority of effort has focused on direct activation of GCK and the assays developed herein look to activate GCK by inhibiting its binding to GKRP. A compound that inhibits the interaction of GCK with GKRP could be important for the treatment of diabetes and can also be used as a tool compound to further elucidate GCK-GKRP biology. To that end, we have developed a sensitive HTS biochemical assay where in GCK activity is coupled to luciferase to interrogate the GCK-GKRP interaction. This assay was screened against a small compound library to look for modulators of activity.
2 uL of 15 nM GST-GCK and 15 nM FLAG-GKRP proteins with 2 uM S6P (columns 1-2, 4-48; Millipore, Billerica, MA) are dispensed into Greiner, white solid-bottom 1536-well assay plates; columns 3 receive buffer without GCK as a control for maximum inhibition. Compounds (23 nL) are then transferred via Kalypsys pin tool equipped with 1536-pin array (10 nL slotted pins, V&P Scientific, San Diego, CA). The library compounds are in columns 5-48 and columns 1-4 serve as controls with DMSO in columns 1 and 3 and 26 mM 1:1.5 fold serial of gluckokinase activator (GKA-EMD) in column 2 and 26 mM of the glucokinase activator (GKA-EMD) in column 4. Following addition of compound, 1 uL of ATP […] is added, and the plate is incubated for 60 minutes at room temperature. The amount of ADP is then quantified by the ADP-Glo Kit (Promega, Madison, WI). First, 2 uL of the first kit reagent is added, and the reaction is incubated for 45 minutes; then, 4 uL of the second kit reagent are added and the reaction is incubated for 30 minutes at which time the luminescence is read on a Viewlux plate reader (Perkin-Elmer, Waltham, MA). The final concentration of reagents in the reaction are 0.4 mM ATP, 25 mM Hepes pH 7.6, 25 mM KCl, 2 mM MgCl2, 1 mM DTT, 0.025% BSA, 0.01% Tween 20, 5 mM glucose. Data are normalized to DMSO-treated control columns with (maximum signal) and without (minimum signal) enzyme.

Sequence of Hexokinase-4 (Homo sapiens) + Glucokinase regulatory protein (Homo sapiens) (P35557 whole entry, looked up): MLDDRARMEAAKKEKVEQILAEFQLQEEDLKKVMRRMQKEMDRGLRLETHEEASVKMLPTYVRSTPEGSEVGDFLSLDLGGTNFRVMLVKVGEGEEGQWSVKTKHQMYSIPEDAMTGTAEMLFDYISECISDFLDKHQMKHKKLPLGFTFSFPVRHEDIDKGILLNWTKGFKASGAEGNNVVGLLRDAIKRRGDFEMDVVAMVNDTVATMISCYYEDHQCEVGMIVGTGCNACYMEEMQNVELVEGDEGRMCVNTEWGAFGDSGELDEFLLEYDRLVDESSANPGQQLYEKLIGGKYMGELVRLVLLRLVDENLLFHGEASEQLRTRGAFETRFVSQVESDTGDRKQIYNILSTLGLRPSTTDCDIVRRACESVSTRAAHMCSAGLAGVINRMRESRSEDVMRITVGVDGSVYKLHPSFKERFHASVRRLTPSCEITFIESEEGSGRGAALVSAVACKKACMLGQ
Sequence of Hexokinase-4 (Homo sapiens) + Glucokinase regulatory protein (Homo sapiens) (Q14397 whole entry, looked up): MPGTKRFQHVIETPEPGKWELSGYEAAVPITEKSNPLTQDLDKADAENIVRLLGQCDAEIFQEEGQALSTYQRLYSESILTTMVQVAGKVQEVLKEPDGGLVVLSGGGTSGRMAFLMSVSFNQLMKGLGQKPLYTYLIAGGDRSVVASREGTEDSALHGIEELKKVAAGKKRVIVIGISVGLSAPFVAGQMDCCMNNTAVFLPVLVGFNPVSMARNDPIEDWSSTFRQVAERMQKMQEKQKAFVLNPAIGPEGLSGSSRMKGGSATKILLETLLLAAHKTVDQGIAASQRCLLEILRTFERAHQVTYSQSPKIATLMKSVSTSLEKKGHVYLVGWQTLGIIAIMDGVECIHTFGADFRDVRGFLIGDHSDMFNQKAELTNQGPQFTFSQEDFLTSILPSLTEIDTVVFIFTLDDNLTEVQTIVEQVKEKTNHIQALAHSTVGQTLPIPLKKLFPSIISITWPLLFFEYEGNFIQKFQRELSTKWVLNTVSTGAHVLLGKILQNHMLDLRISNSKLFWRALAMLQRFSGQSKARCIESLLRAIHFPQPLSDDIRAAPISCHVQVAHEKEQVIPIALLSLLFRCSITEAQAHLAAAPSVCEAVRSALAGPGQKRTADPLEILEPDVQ

Row | SMILES | activity, positive = activation
1 | CN(C)c1nc(N(C)C)nc(N(C)C)n1 | 1.03% (inactive)
2 | Nc1nnc(-c2cccc(Cl)c2Cl)c(N)n1 | 1.29% (inactive)
3 | Cn1c(=O)c2c(ncn2C)n(C)c1=O | 0.163% (inactive)
4 | COC(=O)Nc1nc2ccc(C(=O)c3cccs3)cc2[nH]1 | 3.59% (inactive)
5 | O=c1c(O)c(-c2ccc(O)c(O)c2)oc2cc(O)cc(O)c12 | -5.96% (inactive)
6 | CC(C)NCC(O)c1ccc(O)c(O)c1 (stereo not given) | 0.846% (inactive)
7 | NS(=O)(=O)c1cc2c(cc1Cl)NCNS2(=O)=O | 1.78% (inactive)
8 | COc1ccc2[nH]cc(CCNC(C)=O)c2c1 | -0.892% (inactive)
9 | CS(=O)(=O)Nc1ccc([N+](=O)[O-])cc1Oc1ccccc1 | 3.71% (inactive)
10 | Nc1nc2c(ncn2COC(CO)CO)c(=O)[nH]1 | -0.257% (inactive)
11 | COc1cc2nc(N(C)CCCNC(=O)C3CCCO3)nc(N)c2cc1OC (stereo not given) | 0.117% (inactive)
12 | NCCc1cnc[nH]1 | 2.51% (inactive)
13 | O=c1[nH]cc(F)c(=O)[nH]1 | 1.54% (inactive)
14 | COc1ccc2c(c1)c(CC(=O)O)c(C)n2C(=O)c1ccc(Cl)cc1 | 0.45% (inactive)
15 | Fc1ccc([C@@H]2CCNC[C@H]2COc2ccc3c(c2)OCO3)cc1 | -0.995% (inactive)
16 | CN(C)CCCN1c2ccccc2CCc2ccc(Cl)cc21 | -2.3% (inactive)
17 | C[C@H]1c2cccc(O)c2C(O)=C2C(=O)[C@]3(O)C(O)=C(C(N)=O)C(=O)[C@@H](N(C)C)[C@@H]3[C@@H](O)[C@@H]21 | 2.74% (inactive)
18 | O=C(Nc1ccc([N+](=O)[O-])cc1Cl)c1cc(Cl)ccc1O | -0.296% (inactive)
19 | CC(COc1ccccc1)N(CCCl)Cc1ccccc1 (stereo not given) | -2.85% (inactive)
20 | COc1ccc(C2CNC(=O)C2)cc1OC1CCCC1 (stereo not given) | 2.31% (inactive)

Row | SMILES | activity, positive = activation
21 | CC(C)C(=O)Nc1ccc([N+](=O)[O-])c(C(F)(F)F)c1 | -0.0975% (inactive)
22 | CNCCCC12CCC(c3ccccc31)c1ccccc12 | -2.62% (inactive)
23 | CCCCc1oc2ccccc2c1C(=O)c1cc(I)c(OCCN(CC)CC)c(I)c1 | 0.719% (inactive)
24 | Nc1c2c(nc3ccccc13)CCCC2 | 3.91% (inactive)
25 | Cc1ccccc1N1C(=O)c2cc(S(N)(=O)=O)c(Cl)cc2NC1C (stereo not given) | -1.34% (inactive)
26 | COc1nc(C)nc(Cl)c1NC1=NCCN1 | 3.87% (inactive)
27 | COc1cc2nc(N3CCN(C(=O)c4ccco4)CC3)nc(N)c2cc1OC | 2.32% (inactive)
28 | NC(=O)OCC(COC(N)=O)c1ccccc1 | 2.64% (inactive)
29 | CN1CCC(=C2c3ccccc3CC(=O)c3sccc32)CC1 | -0.808% (inactive)
30 | Clc1ccc(C(c2ccccc2Cl)C(Cl)Cl)cc1 (stereo not given) | 2.5% (inactive)
31 | O=C(c1ccc(OCCN2CCCCC2)cc1)c1c(-c2ccc(O)cc2)sc2cc(O)ccc12 | -8.39% (inactive)
32 | O=C(c1ccc(F)cc1)C1CCN(CCn2c(=O)[nH]c3ccccc3c2=O)CC1 | -2.3% (inactive)
33 | NC(=O)NO | 3.25% (inactive)
34 | N[C@@H](Cc1c[nH]c2ccc(O)cc12)C(=O)O | -0.705% (inactive)
35 | O=C1Cc2cc(CCN3CCN(c4nsc5ccccc45)CC3)c(Cl)cc2N1 | -1.47% (inactive)
36 | NC(CO)C(=O)NNCc1ccc(O)c(O)c1O (stereo not given) | -0.505% (inactive)
37 | O=c1c(-c2ccc(O)cc2)coc2cc(O)cc(O)c12 | -11.6% (inactive)
38 | CCOC(=O)Nc1ccc(NCc2ccc(F)cc2)nc1N | 0.227% (inactive)
39 | NC12CC3CC(CC(C3)C1)C2 | 2.94% (inactive)
40 | CCOC(=O)C(C)(C)Oc1ccc(Cl)cc1 | 0.968% (inactive)
